Compound activity deposited in PubChem BioAssay by several laboratories.
This is a sample that favours compounds with a hit; in the whole collection about 1.4% have one here.
ugtP null kill = kills S. aureus RN4220 lacking UgtP; S. aureus RN4220 ugtP deletion, OD600 growth, 16 h; 330,000 tested, 0.54% active; growth inhibition, % (concentration not given with the values); AID 1259309; in the data active = growth inhibition above about 68%;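 note: plate controls were untreated wells for no effect and antibiotic for full effect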
3CLpro inhibitor = SARS-CoV 3CLpro protease inhibition; P0C6X7; recombinant SARS-CoV 3CLpro, quenched FRET peptide cleavage; inhibition, % at 6 µM; 290,000 tested, 0.14% active; in the data active = inhibition above about 12%
Sa RN4220 lethal = kills Staphylococcus aureus RN4220; inhibition, % (test concentration not listed); 330,000 tested, 0.33% active; S. aureus RN4220 growth, OD600, 16 h; in the data active = inhibition above about 85%;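 note: plate controls were untreated cells for no effect and reference antibiotic for full effect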
PrPC surface inh = reduces human prion protein on the cell surface; P04156; cell surface PrPC, TR-FRET read-out; inhibition, % at 13.8 µM; 370,000 tested, 0.43% active; AID 720596; in the data active = inhibition above about 24%; note: 0% = median of the test wells and 100% = reference compound wells
BJeLR viability = BJeLR cell viability loss; 300,000 tested, 0.17% active; inhibition, % (concentration not given with the values); AID 1554; BJeLR (HRASV12) viability, CellTiter-Glo ATP luminescence, 48 h; in the data active = inhibition above about 50%
DUSP3 inh = blocks human VHR1 dual specificity phosphatase; 290,000 tested, 0.52% active; inhibition, % at 13.3 µM; recombinant VHR phosphatase, pNPP absorbance; P51452; in the data active = inhibition above about 50%
PrPC TRFRET cf = cell surface PrPC inhibition, TR-FRET confirmation. shares compounds with PrPC surface inh. inhibition, % at 13.8 µM. AID 743200. 1,500 tested, 65% active. cell surface PrPC level; in the data active = inhibition above about 25%
LD9 cytotox = LD9 cell cytotoxicity, PrPc inhibitor counter-screen | shares compounds with PrPC surface inh | LD9 cells cytotoxicity, luminescence viability | inhibition, % at 13.8 µM | 1,500 tested, 29% active | AID 743201; in the data active = inhibition above about 9.5%
Numbers without * were called inactive; . = no result given.

SMILES	ugtP null kill	3CLpro inhibitor	Sa RN4220 lethal	PrPC surface inh	BJeLR viability	DUSP3 inh	PrPC TRFRET cf	LD9 cytotox
Cc1ccc2nc(NC(=O)c3ccccn3)sc2c1	3	7	4	25*	22	52*	61*	77*
CC(=NCc1cccnc1)c1c(O)n(-c2ccc(C)cc2)c(=O)[nH]c1=O	3	1	0	85*	1	36	65*	-3
C=CC1c2ccccc2N(S(=O)(=O)c2ccc(C)cc2)C(c2ccccc2)C1(C#N)C#N (centres undefined)	-4	.	19	.	.	.	.	.
COc1cc(C2=NOC(C(=O)NCc3cccs3)C2)cc(OC)c1OC (centres undefined)	4	3	1	13	20	12	.	.
O=C(NC(CO)(CO)CO)c1coc(=O)c(Br)c1	8	4	6	46*	3	14	-4	-4
COc1ccc(-c2cc(C(=O)NN=C/C(C)=C/c3ccccc3)[nH]n2)cc1	.	.	.	25*	.	.	20	-2
CC(Sc1ccc2ccccc2n1)C(=O)O (centres undefined)	-3	-3	5	115*	0	22	123*	-5
COC(=O)c1cccc(NC(=S)Nc2ccccc2Cl)c1	0	-1	3	8	0	29	.	.
COc1ccc(NC(=O)N(C)CC2Oc3c(NC(=O)Nc4ccc(C(F)(F)F)cc4)cccc3C(=O)N(C(C)CO)CC2C)cc1 (centres undefined)	-3	.	-6	.	.	.	.	.
CC(C)CC(NC(=O)c1ccc(Cl)cc1)C(=O)OCC(=O)c1ccc2c(c1)NC(=O)CO2 (centres undefined)	-5	5	-2	40*	17	-6	53*	84*
C/C(C=NNC(=O)c1ccncc1)=C\c1ccco1	1	.	-2	.	.	.	.	.
C[C@]12CCC(=O)C=C1CCC1C2C(O)C[C@@]2(C)C1CC[C@]2(O)C(=O)COC(=O)CCC(=O)O (some centres undefined)	6	.	9	.	.	.	.	.
COc1cc(C#Cc2c(-c3cncn3C)n(C)c3ccc(-c4ccc5[nH]ccc5c4)cc23)cc(OC)c1	-5	.	-9	27*	.	.	16	14*
COc1ccc(N(CC(=O)Nc2cccc(C(F)(F)F)c2)S(=O)(=O)c2c(C)[nH]c(=O)[nH]c2=O)cc1	9	7	3	0	-2	-4	.	.
CCc1cc2c(=O)c(-c3cscn3)coc2c(CN(C)C)c1O	2	3	7	6	3	13	.	.
O=C(Nc1ccc(OCc2ccccc2)cc1)c1cccs1	9	-5	7	25*	-1	42	16	2
C#CCOCCOCCOCCNc1nc(N2CCOCC2)nc(N2CCN(C(=O)C(CCCCN)n3cc(C(N)CC(C)C)nn3)CC2)n1 (centres undefined)	-11	.	1	.	.	.	.	.
NC1=NC(=O)C(=Cc2cccc(-c3ccc(S(N)(=O)=O)cc3)c2)S1	6	.	10	.	.	.	.	.
CCS(=O)(=O)c1ncc(Cl)c(C(=O)Nc2ccc(S(=O)(=O)N(C)c3ccccc3)cc2)n1	.	1	.	89*	35	38	102*	97*
COc1cc(C=CC(=O)O)cc(S(=O)(=O)Nc2ccccc2SC)c1OC	-5	.	-1	.	.	.	.	.
O=C(NC1CC1)c1sc2ccccc2c1Cl	-6	-2	7	-5	-5	-5	.	.
CCC1CN2CCc3cc(OC)c(OC)cc3C2CC1CC1NCCc2c1[nH]c1ccc(O)cc21 (centres undefined)	.	.	.	87*	.	.	100*	43*
c1ccc(Nc2nc(NCc3ccco3)c3ccccc3n2)cc1	-47	-4	-10	28*	3	29	35*	15*
COc1cc2sc3cc(NCc4ccc5c(c4)OCO5)ccc3c(=O)c2cc1OC	-4	.	21	39*	.	.	67*	3
COc1ccc(C(N)c2csc(Nc3ncccn3)n2)cc1 (centres undefined)	.	.	.	36*	.	.	18	-6
SMILES	ugtP null kill	3CLpro inhibitor	Sa RN4220 lethal	PrPC surface inh	BJeLR viability	DUSP3 inh	PrPC TRFRET cf	LD9 cytotox
CC(C)(C)c1ccc(NC(=O)COc2ccc(-n3ccnc3)cc2)cc1	-6	-2	-5	28*	14	21	21	12*
COc1cc(OC)cc(C(=O)N[C@H](C(=O)Nc2nc(-c3cc(OC)ccc3OC)cs2)C(C)C)c1	9	2	-1	26*	0	30	30*	-8
CCCCCCCCN1C(CC(=O)OC)c2cc(F)ccc2S1(=O)=O (centres undefined)	11	.	5	.	.	.	.	.
O=C(c1ccc([N+](=O)[O-])o1)N1CCN(Cc2ccccc2)CC1	1	4	-1	-14	-7	-4	.	.
Cc1ccc(NC(=O)NNS(=O)(=O)c2ccc(Br)cc2)cc1	0	1	10	-2	-4	9	.	.
CC(Sc1ncnc2ccccc12)C(=O)Nc1ccc2c(c1)OCO2 (centres undefined)	1	-3	-1	29*	-1	38	37*	1
O=C(Nc1ccn(Cc2ccccc2F)n1)c1ccc(COc2ccccc2Cl)cc1	-13	7	-4	42*	2	33	31*	1
O=C(NCc1ccccc1)C1=CC(c2coc3ccccc3c2=O)CC(OCc2ccc(CO)cc2)O1 (centres undefined)	-1	.	3	.	.	.	.	.
Cc1cc(C(=O)Nc2ccc(Br)cn2)sc1C	0	.	9	24	.	.	.	.
CN1CCc2c(sc(NC(=O)c3ccc([N+](=O)[O-])o3)c2C(N)=O)C1	.	-2	.	44*	0	-4	42*	61*
CCOc1ccc(C(=O)N/N=C/c2cccc3cccnc23)cc1	.	2	.	25*	7	7	24	4
CCOC(=S)NC(=O)c1sc2ccccc2c1Cl	-9	-2	9	45*	1	1	34*	-6
O=[N+]([O-])c1ccc(N(CCO)CCO)c2c1no[n+]2[O-]	.	.	.	-22	.	.	.	.
CCCCCCCCCCCCCCCCn1cc[n+](C)c1	99*	0	101*	34*	16	0	49*	42*
CC=CC(=O)N1CC2(CC(c3cccc(NC(=O)C(C)=CC)c3)=NO2)CC1C(N)=O (centres undefined)	-1	.	0	.	.	.	.	.
CC(/C=C/c1cccc([N+](=O)[O-])c1)=NNC(=O)c1ccncc1	0	.	3	.	.	.	.	.
NC(Cc1ccc(Cl)cc1)c1csc(Nc2ncccn2)n1 (centres undefined)	.	.	.	52*	.	.	60*	13*
C=C(C)CSc1nc2c(c(=O)[nH]c(=O)n2C)n1Cc1ccccc1	7	.	0	14	0	18	.	.
COC(=O)NC1CC2C3CCC4CC(OC)CC[C@]4(C)C3CC[C@@]12C (some centres undefined)	10	.	-1	.	.	.	.	.
CC1CN=C(Nc2ccccc2)N1CCc1ccc(F)cc1 (centres undefined)	5	.	3	.	.	.	.	.
